High-throughput results as filed in PubChem.
HT1080-NT tox: kills 2HG-producing HT-1080-NT fibrosarcoma cells; HT-1080-NT fibrosarcoma viability, CellTiter-Glo ATP luminescence, 48 h; Potency, µM (top dose mostly 46.1 µM), without a hit: top-dose activity, negative = less viability, most hits filed as cytotoxic; actives 1.6% (n = 360,000); AID 686970;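 further: NT is the 2HG producing partner of a matched IDH1 knockdown line; potency means the concentration at half of the fitted maximal effect; 0% = DMSO-treated cells and -100% = media-only wells without cells; nearly all actives have a fitted effect of over 55% in size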
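HT-1080-NT fibrosarcoma cells (2HG-overproducing), 750 cells/well in RPMI with 5% FBS, dosed after 2 h and incubated 48 h at 37C. CellTiter-Glo luminescence normalized to DMSO and no-cell wells; concentration-response curves fitted and classed.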
DT40 TDP1 CPT: growth inhibition of DT40 Tdp1-/-;hTDP1 cells with camptothecin (screen for TDP1 inhibitors); chicken DT40 Tdp1-/-;hTDP1 cells + 20 nM CPT, ATP luminescence, 48 h; Potency, µM (series often up to 46.2 µM), without a hit: at the top dose activity change, negative = growth inhibition, hits mostly inhibitors; actives 12% (n = 420,000); AID 686979; further: potency means the concentration at half of the fitted maximal effect; nearly all actives have a fitted effect of over 55% in size
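Chicken DT40 Tdp1-/- cells complemented with human TDP1, 400 cells/well, exposed to compounds plus 20 nM camptothecin for at least 48 h at 37 C; viability read as ATP content by CellTiter-Glo luminescence.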
HT1080 IDH1KD tx: HT-1080 IDH1 knockdown cell toxicity (counter line). HT-1080 IDH1 knockdown viability, ATP luminescence, 48 h. Potency, µM (titrated, usually from 46.1 µM), for inactives: at the highest dose activity, negative = toxicity, actives largely listed as cytotoxic. actives 2% (n = 360,000);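 further: potency means the concentration at half of the fitted maximal effect; 0% = DMSO wells and -100% = cell-free medium wells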
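CellTiter-Glo luminescence after 48 h compound exposure at 37 degrees C of IDH1-knockdown HT-1080 cells in 5% FBS RPMI. %Activity scaled between DMSO wells and cell-free media wells, with curves fitted and assigned curve classes.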
IL1B secr inh: inhibitors of inflammasome signaling (IL-1 beta secretion). AID 743279. activity change, % at 57.5 µM. THP-1 LPS/ATP IL-1B secretion, AlphaLISA, 16 h; stronger effect = lower value. actives 4.7% (n = 360,000); in the data active means activity change below about -50%; inconclusive means mostly about -30% to -49%
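THP-1 cells pretreated 1 hr with compounds (up to 57.5 uM final), then stimulated with LPS (250 ng/mL final) plus ATP (1.25 mM final); secreted IL-1B measured by AlphaLISA after 16 hr, decreased signal indicating inhibition.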
DT40 TDP1 no CPT: qHTS for Inhibitors of human tyrosyl-DNA phosphodiesterase 1 (TDP1): qHTS in cells in absence of CPT; actives 15% (n = 420,000); DT40 Tdp1-/- hTDP1 cells, no CPT, ATP luminescence, 48 h; Potency, µM (series often up to 46.2 µM), inactives show top-dose activity change, negative = growth inhibition, usual class: inhibitors; further: potency means the concentration at half of the fitted maximal effect; nearly all actives have a fitted effect of over 55% in size
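Chicken DT40 Tdp1-/- cells complemented with human TDP1, screened without camptothecin (DMSO vehicle only), 400 cells/well. Compounds pin-transferred, cells incubated at 37 °C for at least 48 hr. Growth read as ATP-dependent luminescence (CellTiter-Glo, 30 min at RT).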
Numbers without * were called inactive. Shown are actives, neighbours in structure and some others; about 19% of the full set was active somewhere. Unless noted, the call rests on the fitted dose curve; in most records, active means well fitted curve in the direction sought with a large enough effect; inconclusive means small, poorly fitted or top-dose-only effect, or another doubt; inactive means no such curve, though single readings can be large; an effect the other way counts as inactive or inconclusive. Unless noted, on the % scale 0 is the no-effect control and ±100 the full control effect.

Screening CNC(C)(C)Cc1ccccc1 returned HT1080-NT tox 23%, DT40 TDP1 CPT -28%, HT1080 IDH1KD tx 6%, IL1B secr inh 4 and DT40 TDP1 no CPT 1%.
For COc1ccc(CCNCc2ccc3c(c2)n(C)c(=O)n3C)cc1 the results were DT40 TDP1 CPT inconclusive and DT40 TDP1 no CPT -32%.
CC1CCN(C(=O)CCl)CC1 was read as HT1080-NT tox -10%, DT40 TDP1 CPT inconclusive, HT1080 IDH1KD tx -18%, IL1B secr inh inconclusive and DT40 TDP1 no CPT 16µM*.
`Cc1ccc(-n2c(O)c(/C=N/N3CCCCCC3)c(=O)[nH]c2=O)cc1C` gave HT1080-NT tox 12%, DT40 TDP1 CPT 12%, HT1080 IDH1KD tx 1%, IL1B secr inh 5 and DT40 TDP1 no CPT 5%.
Cc1cc(C)cc(NC(=S)NC2CC3CCC(C2)N3Cc2ccco2)c1 (stereo not drawn) was read as HT1080-NT tox -9%, DT40 TDP1 CPT inconclusive, HT1080 IDH1KD tx 17%, IL1B secr inh 0 and DT40 TDP1 no CPT 16µM*.
For CC(C)NC(=O)N1CCC2(CC1)CCN(C(=O)Oc1ccccc1)CC2 the results were DT40 TDP1 CPT -8% and DT40 TDP1 no CPT inconclusive.
CCCC[C@H](CN(N=O)[C@@H](Cc1ccccc1)CN(C)N=O)N(CCc1ccccc1)N=O was read as HT1080-NT tox -2%, DT40 TDP1 CPT inconclusive, HT1080 IDH1KD tx -9%, IL1B secr inh -9 and DT40 TDP1 no CPT inconclusive.
`CCn1c(O)c(C=Nc2ccc(S(N)(=O)=O)cc2)c(=O)n(CC)c1=S` gave HT1080-NT tox -16%, DT40 TDP1 CPT inconclusive, HT1080 IDH1KD tx -1%, IL1B secr inh -5 and DT40 TDP1 no CPT inconclusive.
For CC(C)[C@H](CN(N=O)[C@@H](Cc1ccccc1)CN(C)N=O)N(CCc1ccccc1)N=O the results were HT1080-NT tox inconclusive, DT40 TDP1 CPT 23µM*, HT1080 IDH1KD tx -4%, IL1B secr inh -6 and DT40 TDP1 no CPT 23µM*.
CN(C)CCN=Cc1c(O)n(CCC2=CCCCC2)c(=O)[nH]c1=O was read as HT1080-NT tox 16%, DT40 TDP1 CPT -3%, HT1080 IDH1KD tx -6%, IL1B secr inh -18 and DT40 TDP1 no CPT 14%.
c1ccc(C(OCCN2CCN(c3ncccn3)CC2)c2ccccc2)cc1 was read as HT1080-NT tox 3%, DT40 TDP1 CPT inconclusive, HT1080 IDH1KD tx -3%, IL1B secr inh -76* and DT40 TDP1 no CPT inconclusive.
CCOc1ccc(-c2cc(C)[n+](CCN3CCOCC3)c(-c3ccc(OCC)cc3)c2)cc1 was read as HT1080-NT tox -9%, DT40 TDP1 CPT 1.5µM*, HT1080 IDH1KD tx inconclusive and DT40 TDP1 no CPT 1.3µM*.
Screening c1ccc(-c2ccc(CN3Cc4ccccc4-n4nncc4C3)cc2)cc1 returned HT1080-NT tox -15%, DT40 TDP1 CPT 4.6µM*, HT1080 IDH1KD tx -19%, IL1B secr inh 49 and DT40 TDP1 no CPT 5.2µM*.
Screening CC[C@@H](C)[C@H](C(CC(=O)N1CCCC1[C@@H](OC)[C@H](C)C(=O)N[C@H](Cc1ccccc1)c1nccs1)OC)N(C)C(=O)[C@H](NC(=O)[C@@H](C(C)C)N(C)C)C(C)C (stereo partly drawn) returned HT1080-NT tox 0.26µM*, DT40 TDP1 CPT -101%, HT1080 IDH1KD tx inconclusive, IL1B secr inh 41 and DT40 TDP1 no CPT -109%.
`Oc1ccc(C2NCc3ccccc3-n3cccc32)cc1Cl` (stereo not drawn) gave HT1080-NT tox -21%, DT40 TDP1 CPT inconclusive, HT1080 IDH1KD tx -20%, IL1B secr inh -13 and DT40 TDP1 no CPT inconclusive.
`CCCC/C(C)=C/[C@@H](NP(=O)(c1ccccc1)c1ccccc1)c1ccccc1` gave HT1080-NT tox inconclusive, DT40 TDP1 CPT inconclusive, HT1080 IDH1KD tx inconclusive, IL1B secr inh -23 and DT40 TDP1 no CPT 16µM*.
For CC1=NN=C(c2ccc(N)cc2)c2cc3c(cc2C1)OCO3 the results were HT1080-NT tox -19%, DT40 TDP1 CPT 30µM*, HT1080 IDH1KD tx -5%, IL1B secr inh -18 and DT40 TDP1 no CPT 27µM*.
